High-throughput results from PubChem.
RBX1-CUL1 inh – inhibitors of human ROC1-CUL1 ubiquitin ligase activity | P62877+Q13616 | AID 1347404 | in vitro K48 di-Ub FRET, acceptor:donor ratio, 45 min | actives 0.6% (n = 140,000) | inhibition, % at 10 µM; in the data active means inhibition above about 25%
Target sequence (P62877 whole entry, looked up): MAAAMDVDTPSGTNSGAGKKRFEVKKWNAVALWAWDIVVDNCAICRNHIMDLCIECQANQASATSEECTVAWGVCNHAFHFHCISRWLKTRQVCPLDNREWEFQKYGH
Target sequence (Q13616 whole entry, looked up): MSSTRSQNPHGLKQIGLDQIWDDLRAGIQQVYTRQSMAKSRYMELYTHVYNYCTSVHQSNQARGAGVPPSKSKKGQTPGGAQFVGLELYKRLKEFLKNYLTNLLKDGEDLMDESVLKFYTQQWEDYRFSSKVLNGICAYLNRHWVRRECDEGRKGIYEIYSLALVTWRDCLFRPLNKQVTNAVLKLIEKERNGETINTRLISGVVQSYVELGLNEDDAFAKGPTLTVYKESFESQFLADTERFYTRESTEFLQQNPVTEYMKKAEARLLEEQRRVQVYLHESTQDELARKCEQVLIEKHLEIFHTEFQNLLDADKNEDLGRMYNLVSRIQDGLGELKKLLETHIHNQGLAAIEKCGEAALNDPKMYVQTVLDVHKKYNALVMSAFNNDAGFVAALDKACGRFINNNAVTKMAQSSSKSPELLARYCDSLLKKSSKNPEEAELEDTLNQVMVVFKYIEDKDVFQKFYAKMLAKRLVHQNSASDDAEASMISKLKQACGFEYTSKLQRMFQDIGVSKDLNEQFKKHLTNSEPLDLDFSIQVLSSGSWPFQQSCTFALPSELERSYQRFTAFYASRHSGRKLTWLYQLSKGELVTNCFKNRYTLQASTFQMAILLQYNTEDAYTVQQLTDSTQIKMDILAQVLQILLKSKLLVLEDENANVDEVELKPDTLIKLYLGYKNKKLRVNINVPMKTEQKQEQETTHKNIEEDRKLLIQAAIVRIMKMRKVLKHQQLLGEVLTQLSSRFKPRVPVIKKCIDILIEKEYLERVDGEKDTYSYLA
Each line names hits and unclear results; the compound was inactive in the other large screens. Many of the other results were omitted from the sample, so hits are more common in it than they were.

CCN=C1CC=C(Br)C=C(C(=O)/C=C/c2cc(OC)ccc2OC)C1=O	RBX1-CUL1 inh 55
Cc1ccc(NC(=O)CN2C(=O)S/C(=C\c3cccn3-c3cccc(C(=O)O)c3)C2=O)c(C)c1	RBX1-CUL1 inh 72
CCN=C1CC=C(Br)C=C(C(=O)/C=C/c2ccc(Cl)cc2)C1=O	none
CCCCC1CC(C(=O)Nc2ccccc2)C(=O)O1 (configuration not stated)	none
O=C1NC(=O)N(c2ccc(Cl)cc2)C(=O)/C1=C\c1c2ccccc2cc2ccccc12	none
O=C1NC(=S)N(c2ccc(Br)cc2)C(=O)/C1=C/c1ccc(Sc2nc3ccccc3[nH]2)o1	RBX1-CUL1 inh 108
N#Cc1c(N)nc2sc(C(=O)Nc3ccc(Cl)cc3)c(N)c2c1-c1cccs1	none
O=C(O)c1csc([N+](=O)[O-])c1-c1c(C(=O)O)csc1[N+](=O)[O-]	none
O=C1NN(c2ccc(I)cc2)C(=O)/C1=C\c1ccc(-c2cccc(C(=O)O)c2)o1	RBX1-CUL1 inh 33
O=C(CN1CCc2ccccc21)NC1CCCCCC1	none
O=C(Cc1ccccc1)Nc1cc(Cl)ccc1O	none
CCOc1ccc(S(=O)(=O)Nc2cc(SCC(=O)O)c(O)c3ccccc23)cc1	RBX1-CUL1 inh 43.5
NCc1ccccc1Sc1ccc(Cl)cc1	RBX1-CUL1 inh 31
Cc1ccc(-c2[nH]nc3c2C(c2ccc(O)c(O)c2)C(C#N)C(=N)O3)cc1 (configuration not stated)	RBX1-CUL1 inh 35
O=C(/C(=C/c1ccccc1)Sc1ccccc1)c1ccc([N+](=O)[O-])o1	none
O=C(O)CCC(C(=O)O)N1C(=O)/C(=C/c2cccc(Br)c2)SC1=S (configuration not stated)	none
CCCC1=NN(c2ccccc2)C2Oc3c(OC)cccc3C(c3cn(-c4ccccc4)nc3CCC)C12 (configuration not stated)	RBX1-CUL1 inh 56
Fc1ccc(-n2c(C3CC3c3ccc(Cl)cc3)n[nH]c2=S)cc1 (configuration not stated)	none
COc1cccc(Nc2ccc([N+](=O)[O-])cn2)c1	none
Cc1cccc(OCC(=O)NCC(=O)N/N=C/c2ccc(-c3ccc(C(=O)O)cc3)o2)c1	none
CC(C)C(C(=O)O)n1c(O)c(C=C2C=Nc3ccccc32)sc1=S (configuration not stated)	RBX1-CUL1 inh 25
O=C1NC(=S)S/C1=C/C=C/c1ccccc1Cl	none
CC1=NN(c2ccc(C)cc2C)C(=O)C1=Nc1ccc(N(C)C)cc1	none
CCN(CC)c1ccc(/C=C2/N=C(c3ccc(OC)c(OC)c3)OC2=O)cc1	none
COc1ccc(-c2cc(C(=O)Nc3ccc(S(=O)(=O)Nc4cc(C)nc(C)n4)cc3)c3ccccc3n2)cc1	none
CC(=O)Nc1ccc(-c2csc(NNC(=O)c3ccc(Cl)cc3)n2)cc1	none
Cc1cc(N2CCOCC2)c2c(N)c(Br)cc(C)c2n1	none
COc1cc(CC2=NC(=O)N(CC(=O)Nc3ccc(C)cc3)C2=O)cc(Cl)c1O	none
CC1=NC(=S)C(C#N)=C(C(F)(F)F)C1	none
CCOc1c(I)cc(I)cc1/C=C1/C(=O)N(c2ccc(Cl)c(Cl)c2)N=C1C	none
O=C1NC(=S)N(c2cccc(Br)c2)C(=O)/C1=C/c1cc(I)c(O)c(I)c1	RBX1-CUL1 inh 26.9
CC(=O)c1cccc(NC(=O)/C=C/c2ccc(Br)cc2)c1	none
CCOc1ccccc1N1CCN(C(=O)/C=C/c2ccc(Br)cc2)CC1	none
Cc1ccc(/C=C2\SC(=Nc3ccc(C)c(C)c3)NC2=O)o1	none
CCc1ccc(S(=O)(=O)Nc2cc(SCC(=O)O)c(O)c3ccccc23)cc1	RBX1-CUL1 inh 107.6
CCOc1ccc(N2C(=O)/C(=C/c3cccn3-c3cccc(C(=O)O)c3)C(=O)NC2=S)cc1	none
N#C/C(=C/C(=O)c1ccccc1)c1ccc([N+](=O)[O-])o1	RBX1-CUL1 inh 85
Cc1[nH]n(-c2ccccc2)c(=O)c1C(c1cccc(OCc2ccc(Cl)cc2)c1)c1c(C)[nH]n(-c2ccccc2)c1=O	none
Cc1ccc(N2NC(=O)/C(=C/c3ccc(F)cc3)C2=O)cc1Cl	RBX1-CUL1 inh 50
CCOc1cc(/C=C2\C(=O)NC(=S)N(c3cccc(C)c3C)C2=O)cc(Br)c1O	none
CC1(C)CC(C(=O)N2CCOc3c(cc(-c4cccnc4)cc3OCCc3cccs3)C2)CCO1 (configuration not stated)	none
CS(=O)(=O)N(CC(=O)N/N=C/c1c(Cl)cccc1Cl)c1cc(C(F)(F)F)ccc1Cl	none
CCCCc1c(C)c2ccc(OC(CC)C(=O)OCC)c(C(C)=O)c2oc1=O (configuration not stated)	none
CC(C)CCOC(=O)/C=C/c1cccc(N2C(=O)c3ccccc3C2=O)c1	none
c1ccc(CSc2nc(SCc3ccccc3)c3cnc(N4CCOCC4)nc3n2)cc1	none
CCCCOC(=O)c1ccc(NC(=O)C2C(=O)c3ccccc3N(CC(C)C)C2=O)cc1 (configuration not stated)	none
Cc1ccccc1NC(=O)Cc1cccs1	none
CCN=C1CC=CC=C(C(=O)/C=C/c2ccc(Cl)cc2)C1=O	RBX1-CUL1 inh 79
C=C1CN=C(N(C(=O)Nc2ccccc2)c2ccc(F)cc2F)S1	none
CCCC(=O)Nc1ccc(N2CCN(C(=O)CC(C)C)CC2)c(Cl)c1	none
CCSc1nnc(NC(=O)C(C)C)s1	none
O=c1[nH]n(-c2cc(Cl)cc(Cl)c2)c(O)c1C=C1C=Nc2ccccc21	none
CN1CCC(N2CCC(CN(Cc3ccncc3)C(=O)C3CCCC3)CC2)CC1	none
O=C1C(=C2SCCS2)CC/C1=C\c1ccco1	RBX1-CUL1 inh 73.5
CN=C1CC=C(Br)C=C(C(=O)/C=C/c2ccc(Br)cc2)C1=O	RBX1-CUL1 inh 36
COC1(OC)CCCc2c1no[n+]2[O-]	none
CC(C)(C)CN1CCCC2(CCN(C(=O)c3cnccn3)C2)C1 (configuration not stated)	none
COc1cc(/C=C2/C(=O)NN(c3ccc(F)cc3)C2=O)cc(Cl)c1O	none
COCc1ccc(C(=O)NCc2c(C)ncc3c2CCN(C(=O)c2cccc(OC)c2OC)C3)o1	none
Fc1ccc(-c2nn3c(-c4ccco4)nnc3s2)cc1	none
CCCc1cc(-c2nn3c(-c4ccccc4)nnc3s2)n(CC)n1	none
O=C(Nc1cc2nn(-c3ccccc3)nc2cc1Cl)c1ccccc1Br	none
Fc1ccccc1C1Nc2ccc3ccccc3c2C2C=CCC21 (configuration not stated)	none
COC(=O)c1ccc(C(=O)Nc2ccc(-c3nc4cc(NC(=O)c5ccc(C(=O)OC)cc5)ccc4o3)cc2)cc1	none
CC(=O)NS(=O)(=O)c1ccc(Br)cc1	none
O=C1NN(c2cccc(Cl)c2)C(=O)/C1=C/c1cccc(I)c1	none
COc1cccc(-c2nc3c(C)cc(C)cc3c(=O)o2)c1	none
COc1ccc(C(=O)c2cc(C)ccc2OC)cc1	none
O=C(NC1CC1)C1CC(=O)N(c2cccc(C(F)(F)F)c2)C1 (configuration not stated)	none
COc1cc(Cl)cc(/C=C2/C(=O)NN(c3ccc(F)c(Cl)c3)C2=O)c1O	RBX1-CUL1 inh 94
Cc1ccc(N2C(=O)/C(=C/c3cc(C)n(C(C)C)c3C)C(=O)NC2=S)c(C)c1	none
CCN(CC1CCN(C2CCN(C)CC2)CC1)C(=O)c1ccc(C=O)cc1	none
CC(C)(C)c1ccc(S(=O)(=O)c2cnc(SCC(=O)Nc3ccc(F)c(Cl)c3)[nH]c2=O)cc1	none
COc1ccccc1C(c1c(C)[nH]n(-c2ccccc2)c1=O)c1c(C)[nH]n(-c2ccccc2)c1=O	RBX1-CUL1 inh 26.8
OCCNc1nc(Nc2ccc(OC(F)(F)F)cc2)nc(N2CCN(C34CC5CC(CC(C5)C3)C4)CC2)n1	none
COc1cccc(C2c3c(n[nH]c3-c3ccc(CC(C)C)cc3)OC(=N)C2C#N)c1OCc1ccc(F)cc1 (configuration not stated)	none
